From PubChem BioAssay (Tox21)
Where “and” joins values, the source holds several entries; their conditions need not be identical. Equal values may be shown once. Inconclusive results are not listed. A call without a number means that no potency is given here. Where a structure was tested more than once in an assay, its records may differ in their call. Calls of active or inactive are those of the source. Calls come from the whole dose curve; as a rule, active = well fitted inhibition curve with a large enough effect in the repeat runs; inconclusive = weak or mixed curves; inactive = flat fitted curve, though single readings scatter.

What follows are molecules tested against Voltage-gated inwardly rectifying potassium channel KCNH2 (Homo sapiens) (UniProt Q12809) (assay: Human Ether-a-go-go-Related Gene (hERG) channel small molecule antagonists: fluorescence cell-based qHTS assay (AID 1671200; note: nearly all actives have a fitted effect of over 50% in size)). Conditions: hERG-U2OS cells, FluxOR thallium flux fluorescence; series mostly up to 76.8 µM; activity change, negative = inhibition: at the top concentration.
Chain of Voltage-gated inwardly rectifying potassium channel KCNH2 (Homo sapiens) (Q12809 whole entry, looked up): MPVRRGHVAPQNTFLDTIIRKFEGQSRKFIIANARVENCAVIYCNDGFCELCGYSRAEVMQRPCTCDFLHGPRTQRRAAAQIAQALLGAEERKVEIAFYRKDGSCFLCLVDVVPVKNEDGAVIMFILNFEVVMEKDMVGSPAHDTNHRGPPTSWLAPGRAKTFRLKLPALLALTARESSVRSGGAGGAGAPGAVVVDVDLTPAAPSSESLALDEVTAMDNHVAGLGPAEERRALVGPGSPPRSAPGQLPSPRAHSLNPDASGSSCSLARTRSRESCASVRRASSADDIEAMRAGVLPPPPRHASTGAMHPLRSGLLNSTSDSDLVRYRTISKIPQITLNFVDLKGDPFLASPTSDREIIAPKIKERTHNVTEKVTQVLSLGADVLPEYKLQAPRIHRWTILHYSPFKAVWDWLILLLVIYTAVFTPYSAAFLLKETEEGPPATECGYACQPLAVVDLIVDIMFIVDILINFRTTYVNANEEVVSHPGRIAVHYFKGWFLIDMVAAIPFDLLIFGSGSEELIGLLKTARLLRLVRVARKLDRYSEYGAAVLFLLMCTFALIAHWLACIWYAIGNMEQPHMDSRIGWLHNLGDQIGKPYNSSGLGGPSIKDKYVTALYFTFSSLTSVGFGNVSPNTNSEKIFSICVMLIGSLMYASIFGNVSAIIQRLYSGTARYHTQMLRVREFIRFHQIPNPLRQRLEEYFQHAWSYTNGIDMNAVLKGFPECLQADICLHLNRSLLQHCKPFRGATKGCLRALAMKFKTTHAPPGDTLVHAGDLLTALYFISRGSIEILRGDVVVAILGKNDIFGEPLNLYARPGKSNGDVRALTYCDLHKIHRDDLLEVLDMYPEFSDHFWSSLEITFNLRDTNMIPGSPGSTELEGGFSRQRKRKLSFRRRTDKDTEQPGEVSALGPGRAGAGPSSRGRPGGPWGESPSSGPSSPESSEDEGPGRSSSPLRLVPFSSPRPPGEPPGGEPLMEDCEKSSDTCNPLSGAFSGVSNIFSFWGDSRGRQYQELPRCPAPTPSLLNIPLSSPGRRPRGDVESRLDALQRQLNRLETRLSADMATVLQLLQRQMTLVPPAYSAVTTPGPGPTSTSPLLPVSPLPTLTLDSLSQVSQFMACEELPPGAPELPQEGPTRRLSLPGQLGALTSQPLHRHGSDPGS
Excerpt: National Center for Advancing Translational Sciences [NCATS]
U.S. Environmental Protection Agency [EPA]
National Institutes of Environmental Health Sciences [NIEHS]
National Toxicology Program [NTP]
U.S. Food and Drug Administration [FDA]
Mutations in the hERG channel cause Long QT (LQT) syndrome. LQT syndrome is a cardiac disorder which can cause ventricle arrhythmia and sudden death. Additionally, compounds which block the hERG channel can cause acquired LQT syndrome. Several FDA approved drugs have been removed from the market due to their hERG blocking activity. A cell-based hERG channel inhibition assay can be used to screen chemical compounds that inhibit hERG channel. This assay measures hERG channel activity using thallium ions as surrogate ions to measure potassium into the cells.
Tox21 Assay Protocol Summary:
hERG-U2OS cells were resuspended in culture medium and dispensed into 1536-well, black wall/clear-bottom plates at 1000cells/well/3uL using a Multidrop Combi dispenser (Thermo Fisher, Waltham, MA). After plates were incubated at 37 C overnight, 3 uL of Loading Buffer provided by FluxOR II Potassium Ion Channel Assay kit (Thermo, Carlsbad, CA) was added to each well. The assay plates were then incubated at room temperature in the dark for 1h. […] After the assay plates were incubated at room temperature for 10 min, 1 uL of Stimulus Buffer provided by FluxOR II Potassium Ion Channel Assay kit was added into each well and fluorescence intensity (480nm excitation/540nm emission) was continuously measured for 2 min at 1 second intervals using a Functional Drug Screening System (FDSS) 7000EX kinetic plate reader (Hamamatsu, Japan).
Potency is the fitted concentration of half-maximal effect.

SMILES | Potency | activity change, negative = inhibition
CS(=O)(=O)Nc1ccc([N+](=O)[O-])cc1Oc1ccccc1 | inactive | 
CC[Si](OC(C)=O)(OC(C)=O)OC(C)=O | inactive | 
Cc1cc(Cc2ccc(N)c(C)c2)ccc1N | inactive | 
CC(C)(C)C(=O)C1C(=O)c2ccccc2C1=O | inactive | 
Nc1nc2ncc(CNc3ccc(C(=O)N[C@@H](CCC(=O)O)C(=O)O)cc3)nc2c(=O)[nH]1 | inactive | 
CCCCC(CC)COC(=O)/C=C\C(=O)OCC(CC)CCCC (stereo not given) | inactive | 
C=C(C#N)C(=O)OCC | inactive | 
O=C1CCCCC1 | inactive | 
OCC#CCO | inactive | 
ClC1=C(Cl)C(Cl)(Cl)C(Cl)=C1Cl | inactive | 
CCCCC(CC)COC(C)=O (stereo not given) | inactive | 
CCC(C)C=O (stereo not given) | inactive | 
CCCCC/C=C\C/C=C\CCCCCCCC(=O)OC |  | -2.53% (inactive)
CCCCCCCCCCCCN | inactive and 12.3 µM (active) | 
Oc1c(Cl)cc(Cl)c(Cl)c1Cl | inactive | 
NS(=O)(=O)c1cc2c(cc1Cl)NC=NS2(=O)=O | inactive | 
Clc1cc(Cl)c(Cl)cc1Cl | inactive | 
Nc1cc(-c2ccncc2)c[nH]c1=O | inactive | 
CN(C)c1cccc(O)c1 | inactive | 
OC[C@@H](O)[C@H](O)[C@H](O)[C@@H](O)CO | inactive | 

SMILES | Potency | activity change, negative = inhibition
O=C(Oc1ccccc1)c1ccc(O)cc1 | inactive | 
C=C1CC[C@H](O)CC1=C/C=C1\CCC[C@]2(C)[C@@H]([C@H](C)/C=C/[C@H](C)C(C)C)CC[C@@H]12 | inactive | 
NCCc1ccc(O)c(O)c1 | inactive | 
CCOC(=O)/C=C\C(=O)OCC | inactive | 
CC1=C(CC(=O)O)c2cc(F)ccc2/C1=C\c1ccc(S(C)=O)cc1 (stereo not given) | inactive | 
CCc1ccc(O)cc1 | inactive | 
C=CC(=O)OCCCCCCCC(C)C | inactive | 
CC1=CC[C@H]2C[C@@H]1C2(C)C | inactive | 
CCCCNC(N)=O | inactive | 
CC(C)(N=C=O)c1cccc(C(C)(C)N=C=O)c1 | inactive | 
NCCNCCNCCNCCN | inactive | 
O=C(O)c1ccc([N+](=O)[O-])cc1 | inactive | 
CCOC(=O)[C@H](CCc1ccccc1)N[C@@H](C)C(=O)N1Cc2ccccc2C[C@H]1C(=O)O | inactive | 
CC(=O)[C@@]1(O)CC[C@H]2[C@@H]3CCC4=CC(=O)CC[C@]4(C)[C@H]3CC[C@@]21C | inactive | 
CCCCCCC(C)(C)S | inactive | 
O=S(=O)(O)CCS | inactive | 
Nc1c(S(=O)(=O)O)cc(Br)c2c1C(=O)c1ccccc1C2=O | inactive | 
CCCCOCCOCCOC(=O)CCCCC(=O)OCCOCCOCCCC | inactive | 
CCCCCCCCCCC=CC1CC(=O)OC1=O (stereo not given) | inactive | 
O=c1c(-c2ccc(O)cc2)coc2cc(O)ccc12 | inactive | 
